Compounds without any hit were thinned out: in the full panel of roughly 83,000, 20% have a hit.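 Each cell line was grown in a 96-well plate and treated with one concentration of compound for 48 hours. Values below 10 were considered active.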 Activity calls are given as the source filed them.
system: MDA-MB-231 breast; experiment: NCI-60 one-dose screen, 48 h (100 = growth as untreated, 0 = no growth, -100 = all killed); details: 10 µM

| SMILES | growth |
| --- | --- |
| COc1cc(-c2cc(/C=C3\C(=O)Nc4cc(Cl)ccc43)[nH]n2)cc(OC)c1OC | 34.2% (inactive) |
| CCCCCCc1cc(N=Nc2ccc(S(=O)(=O)Nc3cc(C)nc(C)n3)cc2)c(O)cc1O | 111% (inactive) |
| N#CC1=C(Nc2ccccc2Cl)SC(c2ccccc2O)NC1=O (stereo not drawn) | 113% (inactive) |
| COc1cc(-c2nc(Nc3nc4ccccc4s3)[nH]c(=O)c2C#N)cc(OC)c1O | 106% (inactive) |
| CCCCCCCCCCCCCCCCCCOCC(COCCOCC[N+]1(CCCCCC(=O)[O-])CCCC1)Oc1ncccn1 (stereo not drawn) | 51.9% (inactive) |
| COc1ccc(C2=NN(C(=O)c3ccc(S(C)(=O)=O)cc3)C(c3ccc(OC)c(OC)c3)C2)c(OC)c1 (stereo not drawn) | 95.2% (inactive) |
| COc1ccccc1CNCCCN1C(=O)c2ccc3c4c(ccc(c24)C1=O)C(=O)N(CCCN)C3=O | 3.16% (active) |
| Nc1nc(N)c(NC(=O)CNc2ccc(C(=O)O)cc2)c(N)n1 | 106% (inactive) |
| c1ccc(CP(Cc2ccccc2)c2ccccc2)cc1 | 98.3% (inactive) |
| COC(=O)C1(C)Cc2cc(OC(C)=O)c(OC(C)=O)cc2N1 (stereo not drawn) | 101% (inactive) |
| CC(=O)OCc1cc(-c2nc3ccccc3[nH]c2=O)nn1-c1ccc(Cl)cc1 | 98.1% (inactive) |
| CC(=O)c1nc2ccccc2n1CCN1CCN(C)CC1 | 42.9% (inactive) |
| COc1ccc(-c2nn(-c3cccc(NC(=O)Nc4ccc(Cl)c(C(F)(F)F)c4)c3)cc2-c2ccncc2)cc1Cl | 0.455% (active) |
| COc1cc(C(=O)/C=C/c2cc(-c3cc(OC)c(OC)c(OC)c3)n[nH]2)cc(OC)c1OC | 3.71% (active) |
| Cc1cccc(NC2=C(C#N)C(=O)NC3(CCCC3)S2)c1 | 110% (inactive) |
| O=C1/C(=C\c2ccc(F)cc2)CN(C(=O)c2ccccc2)C/C1=C\c1ccc(F)cc1 | -25.9% (active) |
| COc1cc(-c2cc(/C=C3\C(=O)Nc4ccccc43)[nH]n2)cc(OC)c1OC | 49.9% (inactive) |
| COc1cc(/C=C\c2cc(OC)c(OC)c(OC)c2)cc(NS(=O)(=O)c2ccc(Cl)cc2)c1OC | 24% (inactive) |
| S=C1SCC(c2ccccc2)S1 (stereo not drawn) | 107% (inactive) |
| CCN(CC)Cc1cc(Nc2ccnc3cc(Cl)ccc23)ccc1OC | 55.7% (inactive) |

| SMILES | growth |
| --- | --- |
| COC(=O)C(C(C[N+](=O)[O-])c1ccccc1)=P(c1ccccc1)(c1ccccc1)c1ccccc1 (stereo not drawn) | 108% (inactive) |
| O=S(=O)(NCCCNc1nccc(-c2c(-c3ccc(F)cc3)nc3sccn23)n1)c1ccc2ccccc2c1 | 34.9% (inactive) |
| CC(=O)N1N=C(c2ccc(Cl)cc2)CC1c1sc(Cl)nc1Cl (stereo not drawn) | 82.1% (inactive) |
| O=c1[nH]c2ccc(Cl)cc2c2ccccc12 | 78.2% (inactive) |
| COc1ccc(NC2=NC(C)(CO)CS2)cc1 (stereo not drawn) | 97.5% (inactive) |
| N#Cc1ncc(Br)c(NC2CCCCCC2)n1 | 98% (inactive) |
| O=C(Nc1cccc(-n2cc(-c3ccncc3)c(-c3cc(O)cc(Cl)c3)n2)c1)Nc1ccc(Cl)c(C(F)(F)F)c1 | -47.3% (active) |
| Nc1ncn(C2OC(CO)C(O)C2O)c(=O)n1 (stereo not drawn) | 0.46% (active) |
| O=C(Nc1nc(-c2ccccc2Cl)cs1)c1cc(-c2ccc(Cl)cc2)nc2ccc(Cl)cc12 | 22% (inactive) |
| Nc1c(C(=O)Nc2cccc(F)c2)sc2nc3c(cc12)C(=O)CCC3 | 40.8% (inactive) |
| COc1ccc(-c2cc(/C=C3\C(=O)Nc4ccc(Cl)cc43)[nH]n2)cc1OC | 79.6% (inactive) |
| O=C1CC[C@@H]2CCCC[C@@H]2C1 | 96% (inactive) |
| COc1ccc2c(c1)O/C(=C\c1ccc([N+](=O)[O-])s1)C2=O | 37.4% (inactive) |
| Nc1nc(N)c2c(ccc3nccc32)[nH]1 | 73.5% (inactive) |
| Nc1cc2c(cc1Cl)-c1ccc([N+](=O)[O-])cc1/C2=N\O | 105% (inactive) |
| COc1cc(-c2cc(/C=C/C(=O)c3ccc4c(c3)OCO4)[nH]n2)cc(OC)c1OC | 64.5% (inactive) |
| COc1ccc(Cl)cc1C(=O)Nc1nc2ccc(Cl)cc2s1 | 70.9% (inactive) |
| Cc1cc2c(C)c3cc(C)c(N)cc3nc2cc1N | 20.3% (inactive) |
| O=c1oc2cc(OS(=O)(=O)c3ccccc3)ccc2c2c1CCCCC2 | 68.4% (inactive) |

system: RXF 393 renal; experiment: as above; details: 10 µM

| SMILES | growth |
| --- | --- |
| COc1cc(-c2cc(/C=C3\C(=O)Nc4cc(Cl)ccc43)[nH]n2)cc(OC)c1OC | 75.3% (inactive) |
| CCCCCCc1cc(N=Nc2ccc(S(=O)(=O)Nc3cc(C)nc(C)n3)cc2)c(O)cc1O | 118% (inactive) |
| N#CC1=C(Nc2ccccc2Cl)SC(c2ccccc2O)NC1=O (stereo not drawn) | 121% (inactive) |
| COc1cc(-c2nc(Nc3nc4ccccc4s3)[nH]c(=O)c2C#N)cc(OC)c1O | 105% (inactive) |
| CCCCCCCCCCCCCCCCCCOCC(COCCOCC[N+]1(CCCCCC(=O)[O-])CCCC1)Oc1ncccn1 (stereo not drawn) | 28.3% (inactive) |
| COc1ccc(C2=NN(C(=O)c3ccc(S(C)(=O)=O)cc3)C(c3ccc(OC)c(OC)c3)C2)c(OC)c1 (stereo not drawn) | 105% (inactive) |
| COc1ccccc1CNCCCN1C(=O)c2ccc3c4c(ccc(c24)C1=O)C(=O)N(CCCN)C3=O | -56% (active) |
| Nc1nc(N)c(NC(=O)CNc2ccc(C(=O)O)cc2)c(N)n1 | 96.4% (inactive) |
| c1ccc(CP(Cc2ccccc2)c2ccccc2)cc1 | 113% (inactive) |
| COC(=O)C1(C)Cc2cc(OC(C)=O)c(OC(C)=O)cc2N1 (stereo not drawn) | 61.8% (inactive) |
| CC(=O)OCc1cc(-c2nc3ccccc3[nH]c2=O)nn1-c1ccc(Cl)cc1 | 102% (inactive) |
| CC(=O)c1nc2ccccc2n1CCN1CCN(C)CC1 | 48% (inactive) |
| COc1ccc(-c2nn(-c3cccc(NC(=O)Nc4ccc(Cl)c(C(F)(F)F)c4)c3)cc2-c2ccncc2)cc1Cl | 19.3% (inactive) |
| COc1cc(C(=O)/C=C/c2cc(-c3cc(OC)c(OC)c(OC)c3)n[nH]2)cc(OC)c1OC | -84.3% (active) |
| Cc1cccc(NC2=C(C#N)C(=O)NC3(CCCC3)S2)c1 | 102% (inactive) |
| O=C1/C(=C\c2ccc(F)cc2)CN(C(=O)c2ccccc2)C/C1=C\c1ccc(F)cc1 | 26.6% (inactive) |
| COc1cc(-c2cc(/C=C3\C(=O)Nc4ccccc43)[nH]n2)cc(OC)c1OC | 79.3% (inactive) |
| COc1cc(/C=C\c2cc(OC)c(OC)c(OC)c2)cc(NS(=O)(=O)c2ccc(Cl)cc2)c1OC | -4.53% (active) |
| S=C1SCC(c2ccccc2)S1 (stereo not drawn) | 105% (inactive) |
| CCN(CC)Cc1cc(Nc2ccnc3cc(Cl)ccc23)ccc1OC | 64.2% (inactive) |

| SMILES | growth |
| --- | --- |
| COC(=O)C(C(C[N+](=O)[O-])c1ccccc1)=P(c1ccccc1)(c1ccccc1)c1ccccc1 (stereo not drawn) | 85.9% (inactive) |
| O=S(=O)(NCCCNc1nccc(-c2c(-c3ccc(F)cc3)nc3sccn23)n1)c1ccc2ccccc2c1 | 66.7% (inactive) |
| CC(=O)N1N=C(c2ccc(Cl)cc2)CC1c1sc(Cl)nc1Cl (stereo not drawn) | 80.5% (inactive) |
| O=c1[nH]c2ccc(Cl)cc2c2ccccc12 | 61.1% (inactive) |
| COc1ccc(NC2=NC(C)(CO)CS2)cc1 (stereo not drawn) | 130% (inactive) |
| N#Cc1ncc(Br)c(NC2CCCCCC2)n1 | 95.2% (inactive) |
| O=C(Nc1cccc(-n2cc(-c3ccncc3)c(-c3cc(O)cc(Cl)c3)n2)c1)Nc1ccc(Cl)c(C(F)(F)F)c1 | -49.5% (active) |
| Nc1ncn(C2OC(CO)C(O)C2O)c(=O)n1 (stereo not drawn) | 10.6% (inactive) |
| O=C(Nc1nc(-c2ccccc2Cl)cs1)c1cc(-c2ccc(Cl)cc2)nc2ccc(Cl)cc12 | 88.8% (inactive) |
| Nc1c(C(=O)Nc2cccc(F)c2)sc2nc3c(cc12)C(=O)CCC3 | -14.3% (active) |
| COc1ccc(-c2cc(/C=C3\C(=O)Nc4ccc(Cl)cc43)[nH]n2)cc1OC | 88.5% (inactive) |
| O=C1CC[C@@H]2CCCC[C@@H]2C1 | 130% (inactive) |
| COc1ccc2c(c1)O/C(=C\c1ccc([N+](=O)[O-])s1)C2=O | -17.3% (active) |
| Nc1nc(N)c2c(ccc3nccc32)[nH]1 | 56.5% (inactive) |
| Nc1cc2c(cc1Cl)-c1ccc([N+](=O)[O-])cc1/C2=N\O | 104% (inactive) |
| COc1cc(-c2cc(/C=C/C(=O)c3ccc4c(c3)OCO4)[nH]n2)cc(OC)c1OC | 75.4% (inactive) |
| COc1ccc(Cl)cc1C(=O)Nc1nc2ccc(Cl)cc2s1 | 95% (inactive) |
| Cc1cc2c(C)c3cc(C)c(N)cc3nc2cc1N | 16.3% (inactive) |
| O=c1oc2cc(OS(=O)(=O)c3ccccc3)ccc2c2c1CCCCC2 | 64% (inactive) |

From PubChem BioAssay (NCI)
